# Bioassay records from PubChem BioAssay.
# The full list was thinned out, with hits kept by preference.
# ERK EGF inh: EGF-driven ERK pathway inhibition | AID 1454 | Potency, µM (highest dose often 11.5 µM), for the others: at the top dose activity change, negative = inhibition, most hits filed as inhibitors | HEK293-V1b, EGF-stimulated phospho-ERK AlphaScreen | 130,000 compounds, 0.41% hits;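 further: potency means the concentration at half of the fitted maximal effect; plate controls were stimulated vehicle wells for no effect and unstimulated vehicle basal for full effect; nearly all actives have a fitted effect of over 55% in size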
#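 Stably V1b-transfected HEK293 cells; 30 min compound, then EGF 25 nM final for 5 min at 37C; 10 min lysis; phospho-ERK by AlphaScreen after 5 hr beads at room temperature.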
# ERK pERK EGF: confirmation of ERK pathway inhibitors under EGF stimulation; shares compounds with ERK EGF inh; HEK293 EGF-stimulated ERK phosphorylation, AlphaScreen; Potency, µM (top dose mostly 57.5 µM), without a hit: top-dose activity change, negative = inhibition, actives largely listed as inhibitors; 60 compounds, 60% hits; AID 1725
# cRaf kinase inh: blocks human c-Raf kinase activity | shares compounds with ERK EGF inh | c-Raf kinase inhibition, homogeneous biochemical assay | activity change, negative = inhibition, % at 76.9 µM | 70 tested, under 10 active
# MEK1 kinase inh: ERK pathway inhibitors follow-up: human MEK1 kinase inhibition; shares compounds with ERK EGF inh; homogeneous MEK kinase activity assay, ERK pathway; Potency, µM (highest dose often 76.9 µM), inactives show at the highest dose activity change, negative = inhibition, most hits filed as inhibitors; 70 tested, under 10 active
# Target sequence (Q02750 whole entry, looked up): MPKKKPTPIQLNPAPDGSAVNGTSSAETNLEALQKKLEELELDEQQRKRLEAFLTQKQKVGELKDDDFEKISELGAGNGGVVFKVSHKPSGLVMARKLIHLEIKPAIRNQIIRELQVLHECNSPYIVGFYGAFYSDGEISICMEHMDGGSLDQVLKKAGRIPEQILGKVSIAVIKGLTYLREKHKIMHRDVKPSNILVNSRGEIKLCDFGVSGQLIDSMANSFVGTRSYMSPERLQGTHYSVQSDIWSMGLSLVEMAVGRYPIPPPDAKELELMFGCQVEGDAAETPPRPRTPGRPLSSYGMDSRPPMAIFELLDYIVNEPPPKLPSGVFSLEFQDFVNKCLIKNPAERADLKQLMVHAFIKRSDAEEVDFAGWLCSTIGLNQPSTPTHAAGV
# Active calls of the source: *; ? = inconclusive; . = no result given; [ ] = dose if it differs, or a comment. The call rests on the fitted dose curve; in most records, active means well fitted curve in the direction sought with a large enough effect; inconclusive means small, poorly fitted or top-dose-only effect, or another doubt; inactive means no such curve, though single readings can be large; an effect the other way counts as inactive or inconclusive.
SMILES,ERK EGF inh,others
N#CCCn1c(=O)c(-c2ccc(F)cc2)nc2cnc(Oc3ccccc3)nc21,-5%,
N#CCCCS(=O)(=O)c1nc2ccccc2s1,-17%,
COCC(=O)N1CCC2(CCCN(c3cccc(-c4ccccc4)c3)C2)CC1,-1%,
Cc1sc2ncnc(NC(C)C(=O)O)c2c1C (stereo not given),-6%,
CCc1cccc(Nc2cc(C)nc3ncnn23)c1,-6%,
CC(C)[C@@H](CC(=O)N[C@@H]1CCNC[C@H]1C(=O)N[C@H](CC(=O)N[C@@H](CCC(=O)O)CC(=O)O)Cc1ccccc1)NC(=O)C[C@H](Cc1c[nH]c2ccccc12)NC(=O)[C@@H]1CNCC[C@H]1N,-6%,
N#CC(C#N)=C1C=CC=CN1/C(=C\c1ccco1)C(=O)c1ccc(Br)cc1,7.9µM*,ERK pERK EGF=16µM*;cRaf kinase inh=?;MEK1 kinase inh=-23%
COc1cccc([C@@H]2Oc3ccc(Br)cc3[C@H](O)[C@H]2O)c1,1%,
COc1cc2ncnc(NCc3cccc(Cl)c3)c2cc1OC,0.45µM*,ERK pERK EGF=1.8µM*;cRaf kinase inh=?;MEK1 kinase inh=1%
C/C(=N\Nc1nnc(-c2ccccc2)c(-c2ccccc2)n1)c1cccc([N+](=O)[O-])c1,?,ERK pERK EGF=-14%;cRaf kinase inh=-3;MEK1 kinase inh=-5%
Cc1ccc2nc(=O)c(NNc3ccccc3)cnc2c1,14µM*,cRaf kinase inh=-16;MEK1 kinase inh=4%
C/C(N)=C(/C#N)C(=O)COC(=O)c1cccc(O)c1,28µM*,
Cc1ccc(-c2csc(=Nc3cccnc3)n2CCCN2CCCC2=O)cc1C,-5%,
COC(=O)[C@@H]1C[C@H]1[C@@H](NC(=O)c1ccc(Br)cc1)c1ccccc1,7%,
O=C(Nc1ccc([N+](=O)[O-])cc1Cl)c1cc(Cl)ccc1O,-10%,
CCCCC/C=C\C/C=C\C/C=C\C/C=C\CCCCCC(N)=O,-12%,
Fc1ccc(Nc2ncnc3sc4c(c23)CCC4)cc1F,2.5µM*,ERK pERK EGF=8.9µM*;cRaf kinase inh=?;MEK1 kinase inh=?
Cc1cc(=O)oc2cc(O[C@@H]3O[C@H](C(=O)O)[C@@H](O)[C@H](O)[C@H]3O)ccc12,-12%,
C=CCN1C(=O)S/C(=C/c2ccsc2)C1=O,2%,
C(=N\Nc1nc2ccccc2[nH]1)/c1cccc2nccnc12,-11%[57.5 µM],
COC(=O)[C@@H]1C[C@H]1[C@@H](NC(C)=O)c1ccccc1,13%,
O=C(O)C(Oc1ccc2ccc(=O)oc2c1)c1ccccc1 (stereo not given),-2%,
CC(=O)NC1C(OCCOc2ccc(Cl)cc2Cl)OC(COC(C)=O)C(OC(C)=O)C1OC(C)=O (stereo not given),-8%[57.5 µM],
O=[N+]([O-])c1ccc(N/N=C/c2ccccc2)c(F)c1,-10%,
CCOC(=O)CNC(=O)O[C@@H]1C(=O)c2cc(Br)ccc2O[C@H]1c1cccc(OC)c1,5%,
SMILES,ERK EGF inh,others
Cc1cc2nc3ccc(=[N+](C)C)cc-3sc2cc1N,?,ERK pERK EGF=11%;cRaf kinase inh=?;MEK1 kinase inh=?
CC1(C)C=Cc2c(cc3occ(-c4ccc5c(c4)OCO5)c(=O)c3c2O)O1,12%,
O=C(O)c1ccc(/C=N/N2CCN(Cc3cccc4ccccc34)CC2)cc1,0%,
N#Cc1cccc(CS(=O)(=O)c2nnnn2C2CCCCC2)c1,-4%,
C/C(=N\NC(=O)c1ccccc1)c1nc2ccccc2n1C,6%,
COc1ccc2c(c1)C(=O)[C@@H](OC(=O)NS(=O)(=O)c1ccc(F)cc1)[C@H](c1ccc(OC)c(Br)c1)O2,-5%,
CCN(CC)c1ncnc2scc(C3COc4ccccc4O3)c12 (stereo not given),0%,
Cc1nc2ccccc2nc1OCc1ccccc1,-3%,
NCCCCCCNS(=O)(=O)c1ccc2c(Cl)cccc2c1,-21%,
CCN(CC)CCC(=O)Nc1cccc2c1C(=O)c1ccccc1C2=O,5%[57.5 µM],
CCN(CC)c1ccc(N=Nc2ncn[nH]2)cc1,7%,
C=C[C@@]1(C)CC(=O)[C@@]2(O)[C@@]3(C)[C@@H](O)CCC(C)(C)[C@@H]3[C@H](O)[C@H](OC(C)=O)[C@@]2(C)O1,-5%,ERK pERK EGF=-9%;cRaf kinase inh=-3;MEK1 kinase inh=-7%
COC(=O)c1ccc(C(NC(=O)OCc2ccccc2)/C(I)=C/[C@@H](C)C(=O)NCc2ccc(C)o2)cc1 (stereo not given in full),-6%,
CCN(CC)C(=O)CN1C(=O)c2cccc3cccc(c23)C1=O,-5%,
COC(=O)/C(C#N)=C1/C=Cc2ccccc2N1C,-6%,
CN(C)CCCO[C@H]1C([C@H](O)CO)O[C@@H]2OC(C)(C)O[C@@H]21 (stereo not given in full),-6%,
C=C(C(=O)OC)C(NC(=O)OC)c1ccccc1 (stereo not given),0%,
C[C@@H](NC(=O)c1nc[nH]c1C(=O)N[C@@H](Cc1ccccc1)C(=O)OCc1ccccc1)c1ccccc1,10%[57.5 µM],
COc1ccc(C(=O)/C=C/Nc2ccc([N+](=O)[O-])cc2)cc1,1%,
COc1ccccc1Nc1nc(-c2ccc3c(c2)NC(=O)CO3)cs1,-2%,
CCn1c(=O)c2[nH]c(-c3ccccc3)nc2n(CC)c1=O,12%,cRaf kinase inh=-13;MEK1 kinase inh=-7%
COc1ccc(C(C)C(=O)c2ccc(O)cc2O)cc1 (stereo not given),-3%,
O=C(O)c1c(Sc2ccccc2)c2cc(Cl)ccc2n1Cc1ccc(Cl)cc1,4%,
CCCn1c(-c2ccc(F)cc2)nc2c(N3CCCN(Cc4ccccc4)CC3)nc(C)nc21,0%,
COC(=O)NC(CCc1ccccc1)C(C(C)=O)C(=O)OC (stereo not given),5%,
SMILES,ERK EGF inh,others
O=C(/C=C/c1cccc([N+](=O)[O-])c1)Nc1ccccc1N1CCOCC1,-4%,
C=C(C(C)=O)C(O)/C=C/c1ccco1 (stereo not given),-5%,
c1ccc(Nc2ncnc3sc4c(c23)CCC4)cc1,.,ERK pERK EGF=10µM*;cRaf kinase inh=-32;MEK1 kinase inh=18%
CCc1c2c(nc3cccc(C(C)C)c13)-c1cccc(=O)n1C2,-7%,
O=c1cnc2cnc(Oc3ccccc3)nc2n1CCc1ccccc1,-3%,
C/C(=C\CO)CCO,-10%,
Cc1sc(N/N=C/c2ccco2)nc1-c1ccccc1,-10%,
Nc1ccc(O)c2c1C(=O)c1ccccc1C2=O,29%,
CC(N)(Cc1ccc(O)c(O)c1)C(=O)O (stereo not given),9%,
Cc1cccc(NC(=O)c2ccc(OC3CSC3)cc2)c1,0%,
Fc1ccc(Nc2ncnc3sc4c(c23)CCC4)cc1,.,ERK pERK EGF=10µM*;cRaf kinase inh=?;MEK1 kinase inh=-7%
Cc1cc(NC(=O)c2ccc(Cl)c([N+](=O)[O-])c2)no1,-5%[57.5 µM],
